From PubChem BioAssay (NCATS)
This is one part of the list. Results filed as inconclusive are left out. Activity calls are given as the source filed them. Calls come from the whole dose curve; as a rule, active = well fitted inhibition curve with a large enough effect; inconclusive = small, poorly fitted or top-dose-only effect; inactive = flat fitted curve, though single readings scatter.

The compounds below were run against Fructose-bisphosphate aldolase (Giardia intestinalis (strain ATCC 50803 / WB clone C6)) (UniProt A8B2U2) (assay: qHTS Assay for Inhibitors of Fructose-1,6-bisphosphate Aldolase from Giardia Lamblia: Primary screen confirmation (AID 2787;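 note: aldolase product measured through coupled diaphorase step turning resazurin into fluorescent resorufin; nearly all actives have a fitted effect of over 45% in size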)). Settings: purified Giardia aldolase enzyme activity; series mostly up to 57.5 µM.
Chain of Fructose-bisphosphate aldolase (Giardia intestinalis (strain ATCC 50803 / WB clone C6)) (A8B2U2 whole entry, looked up): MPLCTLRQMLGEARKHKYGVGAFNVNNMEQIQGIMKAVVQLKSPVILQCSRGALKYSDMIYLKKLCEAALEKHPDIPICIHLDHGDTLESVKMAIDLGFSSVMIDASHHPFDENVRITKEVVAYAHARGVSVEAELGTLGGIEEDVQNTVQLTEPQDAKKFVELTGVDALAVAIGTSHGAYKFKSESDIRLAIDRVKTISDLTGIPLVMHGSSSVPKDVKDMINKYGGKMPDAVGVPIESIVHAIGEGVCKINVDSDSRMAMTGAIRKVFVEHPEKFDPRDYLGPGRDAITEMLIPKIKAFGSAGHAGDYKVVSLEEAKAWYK
Excerpt: NIH Chemical Genomics Center [NCGC]
NIH Molecular Libraries Probe Production centers Network [MLPCN]
Assay Provider: Osnat Herzberg, University of Maryland
The objective of this project is to obtain compounds that inhibit Giardia lamblia growth. G. lamblia is a human pathogen which afflicts impoverished nations; it is the most common cause of outbreaks of diarrhea in the United States. During the course of our study of potential drug targets in Giardia, we have identified the Class II (Zn2+ functions in electrophilic catalysis) fructose-1,6-bisphosphate aldolase (FBPA) as an excellent candidate for drug targeting. FBPA is a key glycolytic pathway enzyme, essential for G. lamblia survival. The human FBPA belongs to the Class I aldolases, which have a different substrate binding site structure and a radically different catalytic mechanism (employing a lysine-Schiff base intermediate). Therefore, affinity-based or mechanism-based inhibitors of the Giardia FBPA are expected not to interfere with the catalytic function of the human FBPA.
A glyceraldehyde-3-phosphate dehydrogenase/triose phosphate isomerase/NAD/arsenate coupled assay was adapted to the 1536-well HTP format for use in the primary screen. This was done by coupling it to a diaphorase/resazurin/resorufin reaction that can be monitored by fluorescence (excitation, 544 nm; emission, 590 nm). Compounds identified in this screen will be further evaluated by coupling the glycerol-3-phosphate/triose phosphate isomerase/NADH assay to a phenazine methosulfate/tetranitroblue tetrazolium color reaction. False positives due to the dehydrogenases and diaphorase inhibition will be eliminated, and selectivity assay will triage inhibitors of mammalian triose phosphate isomerase and the Class I FBPA. G. lamblia FBPA inhibitors identified by the in vitro analyses will be examined for growth inhibition of Giardia trophozoites, and for cytotoxicity in human cells.
The present assay was used to confirm hits from the primary screen.
Step,Parameter,Value,Description
1,Enzyme reagent,2 uL,40 nM FBPA w/ 30uM ZnCl2
2,Compound,23 nL,3.68 nM-57.5 uM final concentration
3,Time,10 min,RT Incubation
4,Substrate/detection Reagent,2 uL,Substrate + enzyme coupling system + AmpLite Red kit
5,Time,20 min,RT Incubation
6,Detector,525 nm/598 nm (Fluorescence),ViewLux Fluorescence Read (Read 1)
1,Medium-binding black solid-bottom Kalypsys plates. FRD or Kalypsys dispenser, 2 uL of FBPA enzyme. Bottle kept at 4C.
2,Compound Library (10 mM ,1:5 dilution). Pin-transferred for a [final] range of 3.68 nM-57.5 uM.
4,FRD or Kalypsys dispenser, 2 uL of reaction mixture. Bottle kept at 4C and covered in foil to protect from light.
6,ViewLux Protocol 1194; Excitation filter wheel A (525/20 Pol; BODIPY TMR FP), Emission filter wheel B (598/25 S; BODIPY TMR FP S).
Keywords: Fructose-bisphosphate aldolase, FBPA , Giardia lamblia , Giardia, HTS, Inhibitors

Structure (SMILES) | outcome
C=C(C)CNC(=S)N/N=C/c1ccccc1OCC(=O)O | inactive
COc1ccc(N=Nc2c(-c3ccc(OC)cc3)[nH]oc2=O)cc1 | inactive
O=S(=O)(c1ccc(NC(=S)NN=C(C2CC2)C2CC2)cc1)N1CCOCC1 | inactive
Cn1nnc(NC(=S)NC(=O)c2ccccc2)n1 | inactive
C/C(=N\NC(N)=S)c1cccnc1 | inactive
O=C(CSc1cccc[n+]1[O-])c1ccc(-c2ccccc2)cc1 | inactive
Cc1cc(C)n(-c2ccc(Cl)c(C(=O)O)n2)n1 | inactive
Cc1nnc(N/N=C/c2ccccn2)[nH]c1=O | inactive
O=[N+]([O-])c1ccc2nc(-c3ccccn3)[nH]c2c1 | inactive
O=C(O)Cn1c(Cc2ccccc2)nc2ccccc21 | inactive
COCCN(C(=S)Nc1ccccc1OC)C1CCN(C(C)C)CC1 | inactive
O=C(N/N=C/c1ccccn1)c1cccnc1 | inactive
Cc1csc(NC(=O)CN2CCCCCC2)n1 | inactive
O=C(NC(=S)Nc1ncccn1)c1ccccc1Br | inactive
O=c1[nH]c(=S)[nH]c2[nH]c(=S)[nH]c12 | inactive
Cc1ccc(S(=O)(=O)NNC(=S)NC(C)(C)C)cc1 | inactive
CCN(CC(=O)Nc1ccc(S(=O)(=O)N2CCCC2)cc1)CC(=O)Nc1cccc(OC)c1 | inactive
COc1ccc(C(=O)NC(=S)N2CCCCC2c2cccnc2)cc1OC (stereo not given) | inactive
COc1ccc(Cl)cc1C(=O)NNC(=O)c1nc2nc(C)cc(C)n2n1 | inactive
COc1cc(CN2CCN(Cc3ccc(C)cc3)CC2)c([N+](=O)[O-])cc1OC | inactive

Structure (SMILES) | outcome
CN1C(=O)/C(=C\c2ccc(-c3ccccc3)o2)SC1=S | inactive
O=c1nc(N/N=C/c2ccco2)cn[nH]1 | inactive
CN(C)CCOc1ccc(Cl)cc1C(C)(C)C | inactive
O=[N+]([O-])c1cc([N+](=O)[O-])c2cccnc2c1O | inactive
Cc1cc(C)c2c(=O)[nH]c(SCC(=O)Nc3ccc(Br)cc3)nc2n1 | inactive
Cn1c(=O)[nH]c(=O)c2c1[nH]c(=S)n2Cc1ccccc1 | inactive
O=C1CCCN1CCCNC(=S)Nc1ccc(F)c(Cl)c1 | inactive
Oc1[nH]c2ccc(Br)cc2c1N=Nc1nn[nH]n1 | inactive
CN1CCN(CCCCOc2ccccc2-c2ccccc2)CC1 | inactive
C=CCc1cc(C)ccc1OCCCn1ccnc1 | inactive
Cc1nnc(SCC2=C(C(=O)O)N3C(=O)C(NC(=O)Cn4nc(C)c(Cl)c4C)C3SC2)s1 (stereo not given) | inactive
COc1ccccc1CN1CCN(Cc2cc(OC)c(OC)cc2OC)CC1 | inactive
CCc1ccc2c(c1)C1(NN=C(c3ccccc3)S1)C(=O)N2 (stereo not given) | inactive
Oc1ccc2ccccc2c1N=Nc1nccs1 | inactive
O=C(Nc1ccccc1Cl)O/N=C(/c1ccccc1)c1ccccn1 | inactive
Cc1cnc(NC(=O)c2ccccn2)s1 | inactive
Cc1cc(C)nc(N/N=C/c2ccc([N+](=O)[O-])o2)n1 | inactive
O=C(Nc1nnc(-c2ccco2)o1)c1ccc(S(=O)(=O)N2CCOCC2)cc1 | inactive
CSc1n[nH]c(=S)n1N | inactive
O=C(CN1CCN(Cc2ccccc2)CC1)Nc1ccc(F)c(F)c1 | inactive
